# The sample as a whole holds a higher share of the strongest signals than the screen did.
# B1: LecB LY19 (Pseudomonas aeruginosa) (protein)
# chain: MATQGVFTLPANTQFGVTAFANSAGTQTVNVQVNNETVATFTGQSTNNGIIGSKVLNSGGGGKVQILVSVNGRSSDLVSAQVILANELNFALVGSEDSTDNDYNDAVVVINWPLG
# How the values were obtained:
# Experiment in all cases: glycan array binding signal (z-score within array); higher = stronger binding
# Conditions in all cases: glycan notation: IUPAC condensed, linker removed
# [1] = biological target: Fuc(a1-2)Gal(b1-3)GalNAc(b1-3)Gal(a1-4)Gal(b1-4)Glc
# Outline: (§1)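 From the Consortium for Functional Glycomics database, 3228 arrays were curated, keeping only those whose protein sequence was available. Binding is given as a within-array Z-score averaged across arrays sharing a protein sequence and across linkers. Negative Z-scores can be read as non-binding.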
# [2] = biological target: Fuc(a1-2)Gal(b1-3)GlcNAc(b1-3)Gal(b1-4)Glc
# Outline: as §1
# [3] = biological target: Fuc(a1-2)Gal(b1-3)GlcNAc(b1-3)GalNAc
# Outline: as §1
# [4] = biological target: Fuc(a1-2)Gal(b1-3)[Fuc(a1-4)]GlcNAc(b1-3)[Fuc(a1-3)[Gal(b1-4)]GlcNAc(b1-6)]Gal(b1-4)Glc
# Outline: as §1
# [5] = biological target: Fuc(a1-2)Gal(b1-4)Glc
# Outline: as §1
# [6] = biological target: Fuc(a1-2)Gal(b1-4)Glc6S
# Outline: as §1
# [7] = biological target: Fuc(a1-2)Gal(b1-4)GlcNAc(b1-3)Gal(b1-4)GlcNAc
# Outline: as §1
# [8] = biological target: Fuc(a1-2)Gal(b1-4)GlcNAc(b1-3)Gal(b1-4)GlcNAc(b1-3)Gal(b1-4)GlcNAc
# Outline: as §1
# [9] = biological target: Fuc(a1-2)Gal(b1-4)[Fuc(a1-3)]GlcNAc
# Outline: as §1
# [10] = biological target: Fuc(a1-2)Gal(b1-4)[Fuc(a1-3)]GlcNAc(b1-2)Man(a1-3)[Fuc(a1-2)Gal(b1-4)[Fuc(a1-3)]GlcNAc(b1-2)Man(a1-6)]Man(b1-4)GlcNAc(b1-4)[Fuc(a1-6)]GlcNAc
# Outline: as §1
# [11] = biological target: Fuc(a1-2)Gal(b1-4)[Fuc(a1-3)]GlcNAc(b1-2)[Fuc(a1-2)Gal(b1-4)[Fuc(a1-3)]GlcNAc(b1-4)]Man(a1-3)[Fuc(a1-2)Gal(b1-4)[Fuc(a1-3)]GlcNAc(b1-2)Man(a1-6)]Man(b1-4)GlcNAc(b1-4)GlcNAc
# Outline: as §1
# [12] = biological target: Fuc(a1-2)Gal(b1-4)[Fuc(a1-3)]GlcNAc(b1-3)Gal(b1-4)[Fuc(a1-3)]GlcNAc
# Outline: as §1
# [13] = biological target: Fuc(a1-2)Gal(b1-4)[Fuc(a1-3)]GlcNAc(b1-3)Gal(b1-4)[Fuc(a1-3)]GlcNAc(b1-3)Gal(b1-4)[Fuc(a1-3)]GlcNAc
# Outline: as §1
# [14] = biological target: Fuc(a1-2)[Gal(a1-3)]Gal(b1-3)GlcNAc
# Outline: as §1
# [15] = biological target: Fuc(a1-2)[Gal(a1-3)]Gal(b1-3)GlcNAc(b1-2)Man(a1-3)[Fuc(a1-2)[Gal(a1-3)]Gal(b1-3)GlcNAc(b1-2)Man(a1-6)]Man(b1-4)GlcNAc(b1-4)[Fuc(a1-6)]GlcNAc
# Outline: as §1
# [16] = biological target: Fuc(a1-2)[Gal(a1-3)]Gal(b1-4)GlcNAc(b1-2)Man
# Outline: as §1
# [17] = biological target: Fuc(a1-2)[GalNAc(a1-3)]Gal(b1-3)GalNAc(a1-3)[Fuc(a1-2)]Gal(b1-4)GlcNAc
# Outline: as §1
# [18] = biological target: Fuc(a1-2)[GalNAc(a1-4)]Gal(b1-4)GlcNAc
# Outline: as §1
# [19] = biological target: Fuc(a1-3)[Gal(b1-4)]GlcNAc
# Outline: as §1
# [20] = biological target: Fuc(a1-3)[Gal(b1-4)]GlcNAc(b1-3)Gal(b1-4)[Fuc(a1-3)]GlcNAc(b1-3)Gal(b1-4)[Fuc(a1-3)]GlcNAc
# Outline: as §1
# [21] = biological target: Gal(a1-3)Gal
# Outline: as §1
# [22] = biological target: Gal(b1-2)Gal
# Outline: as §1
# [23] = biological target: Gal(b1-3)GlcNAc(a1-6)Gal(b1-4)GlcNAc
# Outline: as §1
# [24] = biological target: Gal(b1-3)GlcNAc(b1-2)Man(a1-3)[GlcNAc(b1-4)][Gal(b1-3)GlcNAc(b1-2)Man(a1-6)]Man(b1-4)GlcNAc(b1-4)GlcNAc
# Outline: as §1
# [25] = biological target: Gal(b1-3)GlcNAc(b1-3)Gal(b1-4)GlcNAc
# Outline: as §1
# [26] = biological target: Gal(b1-3)GlcNAc(b1-3)Gal(b1-4)[Fuc(a1-3)]GlcNAc(b1-6)[Gal(b1-3)GlcNAc(b1-3)]Gal(b1-4)Glc
# Outline: as §1
# [27] = biological target: Gal(b1-3)GlcNAc6S
# Outline: as §1
# [28] = biological target: Gal(b1-3)[Fuc(a1-4)]GlcNAc(b1-3)Gal(b1-3)[Fuc(a1-4)]GlcNAc
# Outline: as §1
# [29] = biological target: Gal(b1-3)[Fuc(a1-4)]GlcNAc(b1-3)Gal(b1-4)[Fuc(a1-3)]GlcNAc
# Outline: as §1
# [30] = biological target: Gal(b1-4)GlcNAc
# Outline: as §1
# [31] = biological target: Gal(b1-4)GlcNAc(b1-2)[Gal(b1-4)GlcNAc(b1-4)]Man(a1-3)[Gal(b1-4)GlcNAc(b1-2)Man(a1-6)]Man(b1-4)GlcNAc(b1-4)GlcNAc
# Outline: as §1
# [32] = biological target: Gal(b1-4)GlcNAc(b1-2)[Gal(b1-4)GlcNAc(b1-6)]Man(a1-6)[GlcNAc(b1-4)][Gal(b1-4)GlcNAc(b1-2)Man(a1-3)]Man(b1-4)GlcNAc(b1-4)GlcNAc
# Outline: as §1
# [33] = biological target: Gal(b1-4)GlcNAc(b1-3)Gal(b1-4)GlcNAc(b1-6)[Gal(b1-3)]GalNAc
# Outline: as §1
# [34] = biological target: Gal(b1-4)GlcNAc(b1-3)[GlcNAc(b1-6)]Gal(b1-4)GlcNAc
# Outline: as §1
# [35] = biological target: Gal3S(b1-3)[Fuc(a1-4)]GlcNAc
# Outline: as §1
# [36] = biological target: Gal6S(b1-4)Glc6S
# Outline: as §1
# [37] = biological target: GalNAc(b1-6)GalNAc
# Outline: as §1
# [38] = biological target: Glc(a1-6)Glc(a1-6)Glc
# Outline: as §1
# [39] = biological target: GlcNAc(b1-2)[GlcNAc(b1-4)]Man(a1-3)[GlcNAc(b1-4)][GlcNAc(b1-2)Man(a1-6)]Man(b1-4)GlcNAc(b1-4)GlcNAc
# Outline: as §1
# [40] = biological target: GlcNAc(b1-3)Gal(b1-3)GalNAc
# Outline: as §1
# [41] = biological target: GlcNAc(b1-3)Gal(b1-4)GlcNAc(b1-3)Gal(b1-4)GlcNAc(b1-3)Gal(b1-4)GlcNAc(b1-3)Gal(b1-4)GlcNAc(b1-2)[GlcNAc(b1-3)Gal(b1-4)GlcNAc(b1-3)Gal(b1-4)GlcNAc(b1-3)Gal(b1-4)GlcNAc(b1-3)Gal(b1-4)GlcNAc(b1-6)]Man(a1-6)[GlcNAc(b1-3)Gal(b1-4)GlcNAc(b1-3)Gal(b1-4)GlcNAc(b1-3)Gal(b1-4)GlcNAc(b1-3)Gal(b1-4)GlcNAc(b1-2)Man(a1-3)]Man(b1-4)GlcNAc(b1-4)[Fuc(a1-6)]GlcNAc
# Outline: as §1
# [42] = biological target: Man(a1-6)Man
# Outline: as §1
# [43] = biological target: Neu5Ac(a2-3)Gal(b1-4)GlcNAc(b1-3)Gal(b1-4)GlcNAc
# Outline: as §1
# [44] = biological target: Neu5Ac(a2-3)Gal(b1-4)GlcNAc(b1-3)Gal(b1-4)GlcNAc(b1-6)[Gal(b1-3)]GalNAc
# Outline: as §1
# [45] = biological target: Neu5Ac(a2-3)Gal(b1-4)GlcNAc(b1-6)[Gal(b1-3)]GalNAc
# Outline: as §1
# [46] = biological target: Neu5Ac(a2-3)[GalNAc(b1-4)]Gal(b1-4)GlcNAc(b1-3)GalNAc
# Outline: as §1
# [47] = biological target: Neu5Ac(a2-6)Gal(b1-4)GlcNAc(b1-2)Man(a1-3)[Neu5Ac(a2-3)Gal(b1-4)GlcNAc(b1-2)Man(a1-6)]Man(b1-4)GlcNAc(b1-4)GlcNAc
# Outline: as §1
# [48] = biological target: Neu5Ac(a2-6)Gal(b1-4)GlcNAc(b1-2)Man(a1-6)[Man(a1-3)]Man(b1-4)GlcNAc(b1-4)GlcNAc
# Outline: as §1
# [49] = biological target: Neu5Ac(a2-6)GalNAc(b1-4)GlcNAc
# Outline: as §1
# [50] = biological target: Neu5Ac(a2-8)Neu5Ac(a2-8)Neu5Ac(a2-3)[GalNAc(b1-4)]Gal(b1-4)Glc
# Outline: as §1
# [51] = biological target: Neu5Gc(a2-3)Gal(b1-4)Glc
# Outline: as §1
# [52] = biological target: Neu5Gc(a2-8)Neu5Gc(a2-3)Gal(b1-4)GlcNAc(b1-3)Gal(b1-4)GlcNAc
# Outline: as §1
binder,measurement,setting,value
B1,glycan array binding signal (z-score),[1],1.77
same,glycan array binding signal (z-score),[2],1.85
same,glycan array binding signal (z-score),[3],1.49
same,glycan array binding signal (z-score),[4],1.32
same,glycan array binding signal (z-score),[5],1.5
same,glycan array binding signal (z-score),[6],1.37
same,glycan array binding signal (z-score),[7],3.29
same,glycan array binding signal (z-score),[8],3.69
same,glycan array binding signal (z-score),[9],2.54
same,glycan array binding signal (z-score),[10],5.32
same,glycan array binding signal (z-score),[11],0.085
same,glycan array binding signal (z-score),[12],5.07
same,glycan array binding signal (z-score),[13],3.27
same,glycan array binding signal (z-score),[14],-0.452
same,glycan array binding signal (z-score),[15],0.089
same,glycan array binding signal (z-score),[16],9.41
same,glycan array binding signal (z-score),[17],-0.497
same,glycan array binding signal (z-score),[18],2.12
same,glycan array binding signal (z-score),[19],1.65
same,glycan array binding signal (z-score),[20],2.77
same,glycan array binding signal (z-score),[21],-0.538
same,glycan array binding signal (z-score),[22],-0.514
same,glycan array binding signal (z-score),[23],-0.55
same,glycan array binding signal (z-score),[24],-0.306
same,glycan array binding signal (z-score),[25],-0.553
same,glycan array binding signal (z-score),[26],0.2
same,glycan array binding signal (z-score),[27],-0.533
same,glycan array binding signal (z-score),[28],3.35
same,glycan array binding signal (z-score),[29],4.05
same,glycan array binding signal (z-score),[30],-0.551
same,glycan array binding signal (z-score),[31],-0.3
same,glycan array binding signal (z-score),[32],-0.542
same,glycan array binding signal (z-score),[33],-0.545
same,glycan array binding signal (z-score),[34],0.575
same,glycan array binding signal (z-score),[35],3.07
same,glycan array binding signal (z-score),[36],-0.533
same,glycan array binding signal (z-score),[37],-0.559
same,glycan array binding signal (z-score),[38],-0.491
same,glycan array binding signal (z-score),[39],-0.556
same,glycan array binding signal (z-score),[40],-0.542
same,glycan array binding signal (z-score),[41],0.196
same,glycan array binding signal (z-score),[42],-0.329
same,glycan array binding signal (z-score),[43],-0.547
same,glycan array binding signal (z-score),[44],-0.554
same,glycan array binding signal (z-score),[45],-0.147
same,glycan array binding signal (z-score),[46],-0.553
same,glycan array binding signal (z-score),[47],-0.539
same,glycan array binding signal (z-score),[48],0.735
same,glycan array binding signal (z-score),[49],-0.55
same,glycan array binding signal (z-score),[50],-0.546
same,glycan array binding signal (z-score),[51],-0.511
same,glycan array binding signal (z-score),[52],-0.556

# — the supplement of paper PMC8728848
